Test results as given in PubChem BioAssay (NCI).
The panel holds about 83,000 compounds, 20% with a hit somewhere; the sample as a whole holds those more often.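 In brief: 96-well plates, 48 h treatment, single concentration, percent growth endpoint.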 The source made the active and inactive calls. Rule for the calls: active = growth percent below 10; inactive = the rest.

system: SK-MEL-2 melanoma; experiment: NCI-60 one-dose screen, 48 h (100 = growth as untreated, 0 = no growth, -100 = all killed); settings: 10 µM unless noted

SMILES | growth
N#Cc1c(NC(=O)c2ccc([N+](=O)[O-])o2)[n+]([O-])c2cc(F)c(F)cc2[n+]1[O-] | 34.6% (inactive)
CC(C)(C)OC(=O)N1C/C(=C\c2cccs2)C(=O)/C(=C/c2cccs2)C1 | 95.6% (inactive)
CC(Cc1nnc(SCC(=O)Nc2ccc(I)cc2)n1N)c1ccccc1 (stereo not given) | 69.8% (inactive)
COC(=O)CC/C(C)=N\Nc1ccc([N+](=O)[O-])cc1 | 57.3% (inactive)
COc1ccccc1OCC(=O)Nc1sc2c(c1C(N)=O)CCC2 | 37.5% (inactive)
CC(=O)N1Cc2ccccc2C(C)Cc2cc(Cl)ccc21 (stereo not given) | 105% (inactive)
COc1ccc(/C(=N/O)c2cc(OC)c(OC)c(OC)c2)c(OC)c1N | 36.5% (inactive)
CC(C)CCC[C@@H](C)[C@H]1CC[C@H]2[C@@H]3CC[C@H]4C/C(=N/O)CC[C@]4(C)[C@H]3CC[C@]12C | 101% (inactive)
C/C(=N\NC(=O)CC#N)c1cc2cc(Cl)ccc2o1 | 96.4% (inactive)
CCC#CC[C@H]1C/C=C2/C(=O)C=C[C@@H]2C/C=C\CCCC(=O)O1 | 8.9% (active)
Cc1cc(C(=O)O)c(N)c(C)n1 | 119% (inactive)
CCCCCCOc1ccc(C2(Cl)c3ccccc3N(C)c3ccccc32)cc1 | 42.3% (inactive)
CC(C)N(Cc1ccc(CN(C(=O)CCl)C(C)C)cc1)C(=O)CCl | 44.9% (inactive)
COc1cc(-n2nc(C(=O)Nc3ccc(C(=O)O)cc3)nc2-c2ccccc2)cc(OC)c1OC | 106% (inactive)
NC(=O)NNC(=O)c1ccccc1 | 128% (inactive)
